Shown are actives, neighbours in structure and some others; about 2.9% of the full set was active somewhere.
GDH-TPI inh: inhibits GDH-TPI coupling enzymes, artifact for Mtb FBA screen; actives 1.2% (n = 360,000); GDH-TPI coupled enzyme counterscreen, NADH absorbance; inhibition, % at 4.8 µM; in the data active = inhibition above about 30%;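 note: 0% = DMSO wells and 100% = wells lacking the enzyme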
Mtb FBA inh: inhibits M. tuberculosis FBA enzyme. P9WQA3. purified M. tuberculosis FBA, fluorescence read-out. inhibition, % at 1 µM. actives 2.3% (n = 360,000). AID 588726; in the data active = inhibition above about 27%;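 note: 0% = vehicle and 100% = reference inhibitor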
Target sequence (P9WQA3 whole entry, looked up): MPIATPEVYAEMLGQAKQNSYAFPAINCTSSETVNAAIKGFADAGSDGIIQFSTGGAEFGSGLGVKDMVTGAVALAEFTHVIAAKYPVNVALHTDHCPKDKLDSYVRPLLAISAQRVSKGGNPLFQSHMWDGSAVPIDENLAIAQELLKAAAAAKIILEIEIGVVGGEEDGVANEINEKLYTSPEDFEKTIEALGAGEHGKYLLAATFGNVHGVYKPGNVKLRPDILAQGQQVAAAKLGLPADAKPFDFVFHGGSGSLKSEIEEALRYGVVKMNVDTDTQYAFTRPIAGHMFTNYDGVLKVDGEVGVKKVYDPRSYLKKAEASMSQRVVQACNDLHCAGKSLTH
FadD28 binding: inhibitors of Mycobacterium tuberculosis FadD28 bisubstrate binding. AID 588549. inhibition, % at 12.5 µM. FadD28 bisubstrate probe binding, fluorescence polarization. actives 0.22% (n = 360,000); in the data active = inhibition above about 8.5%, passing the limit was not always enough; inconclusive = no clear call, values can overlap the other calls
Mtb hypoxia inh: inhibitors of hypoxia-regulated fluorescent reporter in Mycobacterium tuberculosis; M. tuberculosis hypoxia-regulated fluorescent reporter, fluorescence; fluorescence inhibition, % (test concentration not listed); actives 0.1% (n = 300,000); in the data active = fluorescence inhibition mostly above about 23%, no sharp cut-off; inactive = mostly below about 17%
BioA inh: BioA (M. tuberculosis) enzyme inhibition; purified M. tuberculosis BioA enzyme, plate reader; inhibition, % at 9.99 µM; actives 0.096% (n = 360,000); AID 602481; in the data active = inhibition above about 40%; inconclusive = no clear call, values can overlap the other calls
Starred values were filed as active, the others as inactive; u = inconclusive; x = no result shown; + = active, no number.

SMILES	GDH-TPI inh	Mtb FBA inh	FadD28 binding	Mtb hypoxia inh	BioA inh
Cc1ccc(C=NNC(=O)c2c[nH]c3ccccc23)s1	x	x	x	14.9	x
Cc1ccc(/C=N/NC(=O)c2ccccn2)s1	31.6*	-0.4	-0.9	x	x
COc1cccc(C(O)c2ncc(-c3ccccc3OC)[nH]2)c1 (stereo not drawn)	8.9	-0.3	-0.9	x	-1.0
O=C(COC(=O)[C@@H]1CC(O)CN1S(=O)(=O)c1ccccc1[N+](=O)[O-])c1ccccc1 (stereo partly drawn)	2.6	-3.9	-2.6	-7.8	-0.9
O=C(O)c1ccc(C=NNC(=O)c2ccc(Br)cc2)cc1	x	x	x	-5.4	x
N#Cc1ccc(-c2nc3ccc(Cl)cn3c2Cc2cccc(Cl)c2)cc1	x	16.1	-5.5	x	0.4
COc1ccc2cc3cc(C(=O)NCCC(C)C)oc3nc2c1	14.6	134.1*	-0.7	1.0	-1.6
O=C(Nc1ccc(/C=C/c2nc3ccccc3o2)cc1)c1ccc(F)cc1	32.7*	4.4	-2.5	3.0	-0.5
COc1ccc(S(=O)(=O)Nc2ccc3c(c2)C(=O)N([C@@H](C)CO)C[C@@H](C)[C@@H](CN(C)CC2CCCCC2)O3)cc1	x	x	x	x	2.3
O=C(NN=Cc1ccccc1C(=O)O)c1ccc(NS(=O)(=O)c2cccs2)cc1	36.8*	-1.4	-0.9	8.6	-0.3
N#Cc1c(NC(=O)c2ccc(-c3ccccc3[N+](=O)[O-])o2)sc2c1CCCC2	32.0*	-10.2	-0.9	x	-0.6
C/C(=N\NC(=O)c1c[nH]c2ccccc12)c1ccc(C)o1	32.7*	-1.8	-0.9	x	-0.4
Cc1cc(-c2nc3ncccc3o2)ccc1N	45.4*	+	0.0	x	0.2
CCN(CC)c1ccc(/C=N/NC(=O)Cc2cccs2)c(O)c1	38.0*	0.0	u	x	-0.8
COc1ccc(-n2c(=O)/c(=C\c3cccs3)s/c2=C(/C#N)C(=O)NCCN2CCOCC2)cc1	34.1*	-4.7	0.9	x	-5.2
O=C(O)c1ccc(N=Nc2c(O)[nH]c3ccccc23)cc1	35.0*	-5.0	1.2	x	-1.0
Cc1cccc(N=NC(=S)NNc2cccc(C)c2)c1	5.3	+	-2.5	13.1	x
COc1ccc(NC(=O)N(C)C[C@H]2Oc3c(NC(=O)NC4CCCCC4)cccc3C(=O)N([C@@H](C)CO)C[C@H]2C)cc1	x	x	x	x	0.6
CC(C)c1ccc(NC(=O)C(=O)C2C(=O)Nc3ccccc32)cc1 (stereo not drawn)	7.2	6.5	14.6*	11.6	x
COc1ccc(/C=C/C(=O)NNc2cc(=O)n(C)c(=O)n2C)cc1OC	33.5*	11.5	-2.4	-5.0	x
C[C@H](O)C#Cc1ccc2c(c1)O[C@H](CN(C)Cc1ccc(-c3ccccc3)cc1)[C@@H](C)CN([C@@H](C)CO)S2(=O)=O	x	x	x	x	-0.4
Cc1cc2cc(CCNC(=O)c3ccc(S(=O)(=O)N4CCCC4)cc3)c(=O)[nH]c2cc1C	13.1	2.4	-2.7	-2.8	-0.8
CN(C)c1ccc(NC2=C([N+](=O)[O-])CS(=O)(=O)C2)cc1	34.2*	-2.1	0.6	2.5	x
Cn1cccc1/C=N/NC(=O)C(O)c1ccccc1 (stereo not drawn)	30.6*	-2.9	1.5	x	0.2
CC(C)Cc1nc(N2CCN(C(=O)c3ccco3)CC2)c(C#N)c2c1CCCC2	5.1	9.1	-0.6	3.5	-0.7
SMILES	GDH-TPI inh	Mtb FBA inh	FadD28 binding	Mtb hypoxia inh	BioA inh
Cc1noc(C)c1NC(=O)Nc1ccc2c(c1)C(=O)N([C@@H](C)CO)C[C@H](C)[C@@H](CN(C)C(=O)Nc1ccc(C(F)(F)F)cc1)O2	x	x	x	x	0.1
N#CCC(=O)NN=Cc1ccc(Cl)cc1	x	x	x	-6.4	x
CCN1CCN(c2nc(N)c([N+](=O)[O-])c(Nc3cccc(C)c3)n2)CC1	34.9*	0.7	-1.7	8.4	1.2
CO[C@H]1CN(C)C(=O)c2cc(NC(=O)c3cnccn3)ccc2OC[C@@H](C)N(C)C[C@@H]1C	x	x	x	x	0.4
CCOC(=O)C(=CNc1ccc(S(N)(=O)=O)cc1)C(=O)OCC	40.5*	-0.8	-4.0	-0.1	-1.4
O=[N+]([O-])c1ccc(NN=Cc2ccco2)nc1	33.5*	-12.9	0.8	9.9	-2.6
COC(=O)c1ccc(OC)c(OC2CCCC2)c1	5.7	3.0	-1.3	5.2	x
Cc1ccc(/C=C2/SC(=S)N(CCCC(=O)Nc3cc([N+](=O)[O-])ccc3O)C2=O)cc1	-7.0	-1.6	-2.1	-2.6	0.3
CO[C@@H]1CN(C)C(=O)c2ccc(NC(C)=O)cc2OC[C@H](C)N(Cc2cc(F)ccc2F)C[C@H]1C	x	x	x	x	1.1
Cc1ccc(/C=C(/C#N)C(=O)NC(=O)Oc2ccccc2)cc1	27.8	1.9	1.1	11.0	1.8
CCCNC(=O)N[C@H]1CC[C@@H](CCn2cc(C3CC3)nn2)O[C@H]1CO	x	x	x	x	-2.2
c1ccc2c(c1)CC/C2=N/Nc1nc2ccccc2[nH]1	48.8*	1.2	-3.5	x	0.2
COc1ccc(-c2ccc(C(=O)NCc3ccc(F)c(F)c3)c3occc23)c(C)c1	3.6	10.5	-3.1	x	-1.2
O=C(Nc1cccc(-c2cn3cccnc3n2)c1)c1ccc(Br)o1	19.7	+	-2.3	-4.2	1.6
CO[C@@H]1CN(C)C(=O)c2ccc(NC(=O)C3CCCCC3)cc2OC[C@H](C)N(C)C[C@@H]1C	x	x	x	x	-1.6
COCCNC(=S)N(CCN(C)C)Cc1cc2cc3c(cc2[nH]c1=O)OCO3	10.0	26.5	-1.5	-0.5	-1.4
O=C(Nc1cccc(-c2nc3ccccc3[nH]2)c1)c1cccc(NC(=O)c2ccco2)c1	6.7	2.5	17.4*	-1.7	-0.9
O=C1CN(C(=O)COC(=O)c2ccccc2NCc2ccco2)c2ccccc2N1	13.7	61.4*	0.0	13.5	-0.6
CCC(=O)N[C@H]1CC[C@@H](CCNS(=O)(=O)c2ccc(Cl)cc2)O[C@H]1CO	x	x	x	x	-2.2
COc1ccccc1CCC(=O)Nc1ccc2c(c1)CN(Cc1ccc(C)o1)CC2	17.7	3.3	-2.9	-3.0	-1.8
CN(C)c1ccc(/C=C/c2nnnn2-c2ccccc2)cc1	40.7*	-1.1	0.9	6.9	-1.2
CC(C)(C)C(O)C=Cc1ccc2c(c1)OCO2 (stereo not drawn)	x	x	x	-7.4	x
C[C@@H]1CCCCO[C@H](CN(C)C(=O)CCC(F)(F)F)[C@@H](C)CN([C@H](C)CO)C(=O)c2cc(NS(C)(=O)=O)ccc2O1	x	x	x	x	-1.0
CCCCc1cc(=O)oc2c3c(cc(OCC(=O)N4CCC[C@H]4C(=O)O)c12)OC(C)(C)CC3	27.4	+	0.5	x	-3.1
COc1ccccc1Oc1coc2c(CN(C)C)c(O)ccc2c1=O	25.2	114.0*	-2.7	7.4	0.8
SMILES	GDH-TPI inh	Mtb FBA inh	FadD28 binding	Mtb hypoxia inh	BioA inh
C[C@@H]1CN([C@H](C)CO)C(=O)c2cc(NC(=O)CCCN(C)C)ccc2O[C@@H](C)CCCCO[C@H]1CN(C)Cc1ccc(C(F)(F)F)cc1	x	x	x	x	2.6
COc1ccccc1C1=CC(=O)CC(c2ccc3c(c2)OCO3)C1 (stereo not drawn)	x	x	x	10.3	x
CCn1cc(/C=C(\NC(=O)c2ccccc2)C(=O)NCCCn2ccnc2)c2ccccc21	45.1*	-0.5	-2.8	x	0.1
C[C@H]1CN([C@@H](C)CO)C(=O)c2cc(-c3ccc(C(=O)N(C)C)cc3)cnc2O[C@@H]1CN(C)C(=O)c1cccnc1	x	x	x	x	-4.1
Cc1cc(NCCOCCO)n2c(nc3ccccc32)c1C#N	10.8	+	-2.1	-5.5	-0.1
C[C@@H]1CN([C@@H](C)CO)C(=O)c2cc(NC(=O)Cn3cnnn3)ccc2O[C@@H]1CN(C)Cc1ccc(-c2ccccc2)cc1	x	x	x	x	-0.5
O=C(NCC1CCCO1)c1cc(-c2ccco2)nc2ccccc12 (stereo not drawn)	27.6	183.1*	-3.2	3.1	-1.9
COCC(=O)N(C)C[C@@H]1Oc2cc(-c3ccc(F)cc3)ccc2S(=O)(=O)N([C@@H](C)CO)C[C@@H]1C	x	x	x	x	3.2
